Many of the other results were omitted from the sample, so hits are more common in it than they were.
Pf Dd2 growth = inhibitors of Plasmodium falciparum Dd2 growth | P. falciparum Dd2 growth, SYBR Green, 72 h | Potency, µM (doses to about 28.9 µM), inactives show at the top dose activity, negative = inhibition, usual class: inhibitors | hit rate 4.3% among 120,000 | AID 1347417; active = well fitted inhibition curve with a large enough effect;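 also: plate controls were DMSO vehicle for no effect and reference drug for full effect; nearly all actives have a fitted effect of over 65% in size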
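Infected erythrocytes (Dd2, 0.3% parasitemia, 2.5% hematocrit final) are added to compound in RPMI-1640/Albumax II medium, grown 72 h at 37C in low oxygen, then lysed with saponin/Triton-X containing SYBR Green and read by fluorescence.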
The depositor's hits bear a star; i = inactive; [ ] = dose if it differs, or a comment. Potency is read from the fitted curve at half-maximal effect.

SMILES	Pf Dd2 growth
Cc1nc(N2CCC(NC(=O)Cc3ccc(Cl)cc3)CC2)cc(C(F)(F)F)n1	i
CCCCCOc1ccc(C2c3c(oc4ccccc4c3=O)C(=O)N2c2nc(C)c(C)s2)cc1OCC (centres undefined)	83.2%
Cc1cc(C)c(CNC(=O)c2nc(-c3ccnn3C)cc3c2ccn3C(C)C)c(=O)[nH]1	7.08µM*
c1cncc(C2=NOC3(CCN(C4CCCCC4)CC3)C2)c1	21.3%[44.1 µM]
N#Cc1ccc(C(=O)Nc2ccc3c(c2)N(C2CCCC2)C(=O)c2ccccc2S3)cc1	11.2µM*
CCOC(=O)N1CCc2c(sc3c2c(=O)n(-c2ccc(CC)cc2)c(=O)n3CC(=O)c2ccc(F)cc2)C1	7.94µM*
Cc1ccc(C(=O)N2CCN(c3cc(C(F)(F)F)ncn3)CC2)cc1F	-26.2%
Cc1ccc(C(=O)NC[C@H]2O[C@@H](CC(=O)N3CCOCC3)[C@H](O)[C@@H]2O)cc1	9.0%[44.1 µM]
O=C(O)C1CCc2nnc(C3CCN(C(=O)c4cccc(Cl)c4)C3)n21 (centres undefined)	18.4%
COc1cccc(C(=O)Nc2cccc(-c3nnc4n3CCCC4)c2)c1	5.62µM*
CCCc1cc(C(=O)N[C@H](c2ccccn2)C2CC(O)C2)cs1 (some centres undefined)	-1.3%
COc1cccc(CN2CCc3c(cc(C(=O)N4CCN(CC(C)C)CC4)n3C)C2)c1	6.31µM*
C=CCNC(=O)[C@@H]1Cc2cn(Cc3ccncc3)c3cccc(c23)[C@H](CC(C)C)N1	-29.4%[44.1 µM]
CN1CC(=O)N(c2ccccc2)Cc2c(NCCc3ccc(Cl)cc3)ncnc21	i
CC(=O)Nc1ccc(C(O)[C@H]2COCC(=O)N2Cc2ccccc2F)cc1 (some centres undefined)	0.0%[44.1 µM]
c1cncc(-c2cc(-c3cccc4cc[nH]c34)cn3cncc23)c1	10µM*
COc1ccc(OC)c(CN2CCN(S(=O)(=O)c3ccccc3)CC2)c1	i
O=C(c1ccccc1)N1CCC2(CC1)CC(N(Cc1ccc(F)cc1)C1CC1)CCO2 (centres undefined)	7.94µM*
COCCC1(NC(=O)C2CC2)CCN(S(C)(=O)=O)CC1	22.6%
Nc1nc(CC(=O)N2CCCC(CNC(=O)c3ccc(F)cc3)C2)cc(=O)[nH]1 (centres undefined)	-20.4%
Cc1ccc(NC(=O)C(=O)NCC2(c3ccccc3)CCCC2)cc1C	2.9%
Cc1noc(C)c1[S+](=O)([O-])N1CCCC2(C1)C(=NC1CCCCC1)NC(=O)N2c1cccnc1 (centres undefined)	i
Cc1ccccc1C(=O)N1CCC(Cc2nc(-c3ccccc3)no2)CC1	i
O=Cc1ccc(-c2cccc(Cl)c2)cc1	10.0%[44.1 µM]
CN(Cc1cc2n(n1)CCNC2)Cc1cnc(-c2ccccc2)s1	-6.5%
SMILES	Pf Dd2 growth
O=C(c1ccc(C(F)(F)F)cc1)N1CCC(N2CCCOC2=O)CC1	2.4%
C=Cc1ccc(Cn2c(C(=O)O)c(CNCCc3ccco3)c3ccc(C)cc32)cc1	-21.8%
Cc1ccc(NC(=O)Cn2c(C)cc3nc4n(c(=O)c32)CCCC4)cc1Cl	-18.1%
COc1cccc(-c2nc(N3CCOCC3)cc3c2CN(CC(F)(F)F)C3=O)c1OC	-0.6%[44.1 µM]
COc1ccc(Nc2nnc(-n3nc(C)cc3C)c3ccccc23)cc1	-13.9%
O=C(c1ccc(Cl)cc1)N1CC2(CCCN2Cc2cccnc2)Cc2ccccc21 (centres undefined)	10µM*
COC[C@H]1C[C@@H](NC(=O)c2cc(C)on2)[C@H](O)[C@@H]1O	27.1%[44.1 µM]
COCCN1CCCCCC(O)c2cc(C(=O)NCCCN3CCCc4ccccc43)ccc21 (centres undefined)	-19.7%
COc1ccc(NC(=O)c2oc3ccc4c(c3c2C)C(=O)CC(C)(C)O4)cc1OC	i
COc1ccc(OCC(=O)N2CCN(C(=O)c3ccc(OC)c(OC)c3)CC2)cc1	14.4%
O=C(NC1CC1)c1ccccc1OC1CN(Cc2cccc(F)c2)C1	-14.0%
Cc1sc2ccn(CC(C)C)c(=O)c2c1C(=O)O	-17.4%
Cc1ccc(C2=NC3(CCN(C(=O)c4ccn[nH]4)CC3)ON2)cc1	-5.0%
CC(C)(C)CC(=O)NC[C@H]1OC[C@@H](NCc2ncc[nH]2)[C@@H]1O	5.4%[44.1 µM]
CCn1ncc(N2CCC(NC(=O)Cc3ccc(C)cc3)CC2)cc1=O	i
CC[C@H]1CN(C(=O)Nc2cccc(C(F)(F)F)c2)CC[C@H]1CC(=O)O	i
CC(C)N1CC2(C1)C(=O)N(C)C(=O)[C@@H]1C[C@@H](O)CN12	i
CC1CCN(C(=O)Cn2cc(SCC(=O)Nc3ccccc3)c3ccccc32)CC1	-21.1%
CN1CC(=O)N(c2ccccc2F)Cc2c1ncnc2N1CCC(c2ccccc2)CC1	i
CC(C)NC(=O)CC[C@@H]1CNC(=O)[C@@H]2C[C@H](NCc3ccc(CO)o3)CN12	21.0%[44.1 µM]
C=CCn1cc(CN2CCOc3c(O)cc(-c4cccc(Cl)c4)cc3C2)cn1	11.2µM*
